Source: PubChem (several laboratories)
Shn3 3UTR inh – inhibitors of Schnurri-3 3'UTR reporter in osteoblasts; Clone20 osteoblast Shn3 3'UTR firefly luciferase, 24 h; inhibition, % at 12.5 µM; actives 0.52% (n = 360,000);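 active means mean inhibition of at least 75% with every replicate also reaching 75%; inconclusive means mean inhibition at least 75% but some replicate below; inactive means mean inhibition below 75%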;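 further: 0% = median of neutral control wells and 100% = pilot-screen positive control compound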
Mdm2-MdmX inh – human Mdm2/MdmX binding inhibition | O15151+Q00987 | SaOS-2 split-luciferase Mdm2/MdmX complementation, luminescence | inhibition, % at 8 µM | actives 3% (n = 330,000);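 active means inhibition of at least 50% at 8 µM in the primary screen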
Target sequence (O15151 whole entry, looked up): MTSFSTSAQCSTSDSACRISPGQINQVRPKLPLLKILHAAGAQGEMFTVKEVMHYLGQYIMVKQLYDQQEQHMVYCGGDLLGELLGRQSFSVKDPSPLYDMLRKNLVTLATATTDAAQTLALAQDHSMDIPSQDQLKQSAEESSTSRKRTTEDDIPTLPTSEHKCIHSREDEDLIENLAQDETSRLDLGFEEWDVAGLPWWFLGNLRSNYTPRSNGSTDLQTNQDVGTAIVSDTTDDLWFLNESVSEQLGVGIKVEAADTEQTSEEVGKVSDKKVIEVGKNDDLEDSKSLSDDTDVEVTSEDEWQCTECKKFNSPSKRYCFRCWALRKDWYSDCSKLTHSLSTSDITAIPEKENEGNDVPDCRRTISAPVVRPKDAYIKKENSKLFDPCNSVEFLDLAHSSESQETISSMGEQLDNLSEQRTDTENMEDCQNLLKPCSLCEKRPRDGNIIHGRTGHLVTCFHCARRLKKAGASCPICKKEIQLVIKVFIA
Target sequence (Q00987 whole entry, looked up): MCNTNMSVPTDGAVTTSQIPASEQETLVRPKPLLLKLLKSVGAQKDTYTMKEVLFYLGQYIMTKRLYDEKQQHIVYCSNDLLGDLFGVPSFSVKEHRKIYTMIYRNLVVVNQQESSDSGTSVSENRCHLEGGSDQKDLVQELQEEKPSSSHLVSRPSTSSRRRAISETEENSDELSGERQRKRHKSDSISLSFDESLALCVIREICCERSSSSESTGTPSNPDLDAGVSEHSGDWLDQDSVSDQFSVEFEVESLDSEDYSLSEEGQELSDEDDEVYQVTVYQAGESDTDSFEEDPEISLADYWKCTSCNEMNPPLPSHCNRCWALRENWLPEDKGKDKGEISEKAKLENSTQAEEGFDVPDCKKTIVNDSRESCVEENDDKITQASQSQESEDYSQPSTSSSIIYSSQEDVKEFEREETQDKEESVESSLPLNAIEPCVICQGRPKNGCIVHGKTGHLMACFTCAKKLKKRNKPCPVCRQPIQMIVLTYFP
CSC inhib – blocks cancer stem cells; cancer stem cell-like cells viability, luminescence; inhibition, % at 7.5 µM; actives 1.1% (n = 300,000); in the data active means inhibition above about 75%; inconclusive means no clear call, values can overlap the other calls; tested in HMLE shEcad cells
PAX8 inh HTS – inhibitors of PAX8 transcriptional activity in RMG-I cells; RMG-I TPO-luciferase reporter, SteadyGlo, 24 h; inhibition, % at 12.6 µM; actives 1.2% (n = 360,000); AID 652154;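 active means mean replicate inhibition at least 60% with every replicate also reaching 60%; inconclusive means only one of the two criteria is met; inactive means mean below 60% and not all replicates reaching 60%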;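 further: luciferase light reporting Pax8 driven TPO promoter activity; plate controls were median of neutral control wells for no effect and mitoxantrone controls for full effect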
Gli-Sufu antag – Gli-Sufu pathway antagonism; Sufu-KO-LIGHT fibroblasts, Gli luciferase reporter luminescence; inhibition, % at 5 µM; actives 0.74% (n = 340,000);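 active means inhibition above about 55%, limit read from the data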;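 further: 0% = DMSO-treated cells and 100% = wells with medium but no cells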
Beta cell apopt – beta cell apoptosis inhibition; actives 0.8% (n = 300,000); INS-1E cytokine-induced death, ATP luminescence, 48 h; percent of positive-control rescue, neutral wells zero; AID 435005; protection from apoptosis, % (no concentration beside the values);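 active means Every replicate reaches about 75%, or at least half do and their mean reaches it too, limit read from the data; inconclusive means At least half of replicates reach the limit but their mean does not; inactive means Under half of replicates reach the limit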;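 further: 0% = cytokine-treated negative control wells and 100% = positive control rescue; higher means more ATP so stronger rescue from cytokine killing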
Mdm2 MdmX conf – human Mdm2/MdmX binding inhibition, confirmed; inhibition, % at 8 µM; actives 55% (n = 10,000); shares compounds with Mdm2-MdmX inh; luminescent assay; in the data active means inhibition above about 40%
FLuc counter – inhibits full-length luciferase, flagging false Mdm2/MdmX hits; inhibition, % at 8 µM; actives 77% (n = 6,200); shares compounds with Mdm2-MdmX inh; SaOS-2 full-length luciferase counterscreen, luminescence; AID 504607;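 active means mean inhibition at 8 µM reaching about 37%, which flags the compound as non-specific, limit read from the data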;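 further: p53-null SaOS-2 cells with luciferase driven by a doxycycline-inducible promoter; compound on cells about two nights before reading with doxycycline added after day one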
Starred values were filed as active, the others as inactive; u = inconclusive; x = no result shown. Rows were chosen to be rich in hits. Some 4% of all compounds tested hit in one or more screens of this group.

SMILES	Shn3 3UTR inh	Mdm2-MdmX inh	CSC inhib	PAX8 inh HTS	Gli-Sufu antag	Beta cell apopt	Mdm2 MdmX conf	others
N#Cc1cc2cc3c(cc2nc1SCC(=O)N1CCOCC1)OCCO3	13	84*	x	-199	37	15	88*	FLuc counter=81*
CCCNC(=O)Nc1ccc2c(c1)C(=O)N(C)C[C@H](OC)[C@@H](C)CN(C(=O)C1CCC1)[C@H](C)CO2	x	x	x	-18	x	x	x
O=C1Nc2cc(C(=O)NCCCN3CCOCC3)ccc2S/C1=C/c1ccccc1F	-15	10	27	1	20	3	x
Oc1ccccc1-c1nc(NCc2cccnc2)c2ccccc2n1	-22	70*	63	-39	8	-11	49*	FLuc counter=78*
COC(=O)c1cc(S(=O)(=O)N2CCOCC2)c(Cl)cc1N1CCOCC1	-10	26	-9	x	1	-3	x
CC/C(=C(\c1ccccc1)c1ccc(OCCN(C)C)cc1)c1ccccc1	25	58*	99*	-9	4	1	22
CO[C@@H]1CC[C@@H]2CCOc3c(C#N)cccc3C(=O)N(C)C[C@@H](OC)[C@@H](C)C(=O)N(C)C[C@@H]1O2	x	x	x	-7	x	x	x
O=C(/C=C/c1ccccc1)NC(=S)NNC(=O)c1cccnc1	-6	-4	-1	16	-1	0	x
CCN1CCN(Cc2ccc(NC(=O)c3cc(NC(=O)c4cnnc5ccccc45)cc(OC)c3)cc2C(F)(F)F)CC1	16	52*	2	2	22	10	26
O=C(C1CCOCC1)N1CC(=O)N2[C@H](C1)[C@@H](c1ccc(/C=C/c3ccccc3)cc1)[C@@H]2CO	x	x	x	2	x	x	x
CC(C)(C)C(=O)O/N=C(\N)c1ccc(Oc2cc(Cl)cc(Cl)c2)c([N+](=O)[O-])c1	15	60*	22	-24	0	9	8
C[C@H](CO)N1C[C@H](C)[C@@H](CN(C)C(=O)c2ccccc2)OCCCC[C@H](C)Oc2ccc(NC(=O)NC3CCCCC3)cc2C1=O	x	x	x	-36	x	x	x
CCC(=O)c1ccc(O)c(CC=C(C)C)c1	-6	57*	x	x	2	-11	44*	FLuc counter=42*
O=C(C[C@@H]1C=C[C@@H](NC(=O)CC2CC2)[C@@H](CO)O1)NCc1ccc(-c2ccccc2)cc1	x	x	x	-2	x	x	x
C[C@]12c3[nH]c4ccc(Cl)cc4c3CCN1C(=O)[C@@H](CC(=O)NCC13CC4CC(CC(C4)C1)C3)C[C@@H]2C(=O)N1CCOCC1	55	66*	x	41	3	x	22
COc1cccc(-c2ccc3c(c2)[C@@H]2[C@@H](CCN2C(=O)NC2CCCC2)[C@@H](CO)N3C)c1	x	x	x	18	x	x	x
O=C(CCc1ccc(O)cc1)c1c(O)cc(O)cc1O	-15	-3	14	11	-7	3	x
COc1ccc(CCNc2nnc(Sc3nnnn3-c3ccccc3)s2)cc1OC	12	79*	-3	94*	36	15	70*	FLuc counter=83*
CO[C@@H]1CN(C)C(=O)c2ccc(NC(=O)Nc3cccc(F)c3)cc2OC[C@@H](C)N(C(=O)Nc2c(C)noc2C)C[C@H]1C	x	x	x	-6	x	x	x
Cc1cc(NC(=O)CCCSc2nc(-c3ccco3)cc(C(F)(F)F)n2)n(-c2ccccc2)n1	29	10	9	x	-2	9	x
CCCc1cn(CC[C@@H]2CC[C@H](NC(=O)Nc3ccccc3F)[C@@H](CO)O2)nn1	x	x	x	6	x	x	x
COc1ccc(S(=O)(=O)N(C)C[C@@H]2Oc3c(NS(=O)(=O)c4ccccc4)cccc3C(=O)N([C@H](C)CO)C[C@@H]2C)cc1	x	x	x	12	x	x	x
O=C(CCc1ccccc1)NCC(c1ccco1)N1CCc2ccccc21 (stereo not given)	30	53*	6	43	7	8	76*	FLuc counter=66*
C=CCn1c(SCC(=O)Nc2cc(C)on2)nc2sc(C)c(C)c2c1=O	13	51*	-8	20	-24	4	19
O=C(C[C@H]1C[C@@H]2c3cc(NC(=O)NC4CCCC4)ccc3O[C@@H]2[C@H](CO)O1)NCCc1ccccc1	x	x	x	3	x	x	x
SMILES	Shn3 3UTR inh	Mdm2-MdmX inh	CSC inhib	PAX8 inh HTS	Gli-Sufu antag	Beta cell apopt	Mdm2 MdmX conf	others
C=CC[C@@H](CC(=O)N(CCO)Cc1ccccc1)C(=O)N[C@H](COC(=O)[C@@H](CC=C)CC(=O)OC(C)(C)C)Cc1c[nH]c2ccccc12	26	27	-4	55	14	-2	x
COc1cccc(-c2cc(C(=O)Nc3cc(C)nn3-c3ccccc3)no2)c1	8	65*	-5	-19	3	9	32
CO[C@@H]1CN(C)C(=O)c2cc(NC(=O)CC(F)(F)F)ccc2OC[C@H](C)N(S(=O)(=O)c2cn(C)cn2)C[C@@H]1C	x	x	x	-24	x	x	x
COc1ccc(NC(=O)Nc2ccc3c(c2)C(=O)N([C@H](C)CO)C[C@H](C)[C@H](CN(C)C(=O)Nc2cccc4ccccc24)OCCCC[C@@H](C)O3)cc1	x	x	x	11	x	x	x
O=C(CCc1nc(-c2ccccc2F)no1)Nc1ccc(Oc2ccccc2)cc1	58	61*	57	x	31	1	23	FLuc counter=52*
COc1ccccc1C(=O)Nc1nc2ccccc2[nH]1	91*	98*	95*	129*	75*	93*	95*	FLuc counter=6
C/C(CC(C)(C)C1CCCCC1)=N\NC(N)=S	0	56*	x	x	36	x	6
O=C(Nc1ccc(-c2nc3ccccc3[nH]2)cc1)c1ccc2c(c1)OCO2	37	90*	-9	x	-3	33	67*	FLuc counter=29
C[C@@H]1CN([C@H](C)CO)C(=O)Cc2cc(NS(=O)(=O)c3ccc(Cl)cc3)ccc2O[C@H]1CN(C)Cc1ccc(C(F)(F)F)cc1	16	90*	105*	x	4	-8	62*	FLuc counter=55*
Cn1c(-c2ccccc2)cc(=O)cc1-c1ccccc1	-4	x	x	7	x	x	x
CN(C)CC#Cc1ccc([C@@H]2[C@H]3CN(C(=O)Nc4cc(F)ccc4F)CCCCN3[C@H]2CO)cc1	x	x	x	-13	x	x	x
Cc1cc(C(=O)NCCCN2CCN(c3cc(Cl)ccc3C)CC2)n(-c2ccccc2)n1	22	10	20	2	4	4	x
COc1ccc(/C=N/NC(=O)c2cccc([N+](=O)[O-])c2)c2ccccc12	19	86*	50	25	-1	27	23
Cc1noc(C)c1S(=O)(=O)Nc1ccc2c(c1)C(=O)N([C@H](C)CO)C[C@@H](C)[C@@H](CN(C)S(=O)(=O)c1cn(C)cn1)OCCCC[C@H](C)O2	x	x	x	-2	x	x	x
CCCCNc1c(-c2ccc(SC(C)CC)cc2)nc2cnccn12 (stereo not given)	79	52*	107*	x	-42	14	11
Cc1ccc(S(=O)(=O)N[C@@H]2CC[C@@H](CCn3cc(C4CC4)nn3)O[C@H]2CO)cc1	x	x	x	14	x	x	x
CCOC(=O)C1=C(c2ccccc2)NC(N)=NC1c1ccc(OCc2ccc(Cl)cc2)c(OC)c1 (stereo not given)	0	100*	76*	-15	6	-11	60*	FLuc counter=94*
